# Only some compounds are listed: those with a hit (about 5.4% of all), similar ones and a draw of the others.
# AHR activator: human AHR activation; AHR-responsive luciferase reporter cells, luminescence; activation, % at 5 µM; hit rate 2.5% among 320,000; in the data active means activation above about 47%;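 further: 0% = vehicle wells and 100% = reference agonist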
# Target sequence (P35869 whole entry, looked up): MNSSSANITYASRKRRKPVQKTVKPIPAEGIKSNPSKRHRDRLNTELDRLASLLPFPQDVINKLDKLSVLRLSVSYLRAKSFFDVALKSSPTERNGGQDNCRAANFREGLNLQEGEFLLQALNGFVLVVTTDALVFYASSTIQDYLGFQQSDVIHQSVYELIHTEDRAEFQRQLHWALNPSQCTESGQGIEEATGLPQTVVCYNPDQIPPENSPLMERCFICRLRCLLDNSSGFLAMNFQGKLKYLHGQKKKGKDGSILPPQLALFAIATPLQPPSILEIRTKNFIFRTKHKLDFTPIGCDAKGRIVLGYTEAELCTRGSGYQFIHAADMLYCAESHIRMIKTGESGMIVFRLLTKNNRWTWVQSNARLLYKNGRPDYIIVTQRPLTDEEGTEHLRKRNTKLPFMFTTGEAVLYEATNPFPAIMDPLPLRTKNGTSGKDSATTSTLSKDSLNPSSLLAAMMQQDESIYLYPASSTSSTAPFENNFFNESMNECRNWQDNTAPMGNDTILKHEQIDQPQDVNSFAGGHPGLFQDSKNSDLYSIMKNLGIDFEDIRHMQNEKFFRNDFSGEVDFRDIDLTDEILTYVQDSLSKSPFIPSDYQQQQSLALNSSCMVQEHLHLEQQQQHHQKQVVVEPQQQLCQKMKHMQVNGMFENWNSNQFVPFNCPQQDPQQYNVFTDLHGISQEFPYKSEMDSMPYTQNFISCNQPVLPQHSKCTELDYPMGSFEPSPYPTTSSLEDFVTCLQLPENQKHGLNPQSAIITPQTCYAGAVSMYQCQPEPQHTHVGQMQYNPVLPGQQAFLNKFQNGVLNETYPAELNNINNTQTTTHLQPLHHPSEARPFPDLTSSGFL
# GAA850 FXN act: frataxin GAA850 promoter activation; HEK293 lucGAA850 FXN promoter luciferase reporter, 24 h; percent of 10 µM SAHA response; activation, % at 6 µM; hit rate 0.56% among 360,000; AID 540364;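 active means activation above the average of all compounds screened plus 3 SD, cutoff fixed separately per campaign, cut at about 7.5% in these data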;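 further: 0% = DMSO wells and 100% = 10 µM SAHA wells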
# HSF-1 act: increases HSF-1 driven luciferase reporter signal; activation, % at 9 µM; hit rate 1.7% among 300,000; NIH3T3-HGL HSF-1 luciferase reporter, MG132, 8 h; 100% = twice DMSO control signal;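 active means mean replicate activation of at least 50% with a set share of replicates each reaching 50%; inconclusive means only one of those two conditions met; inactive means mean below 50% and too few replicates reaching it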;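 further: 0% = median of the neutral control wells and 100% = twice that signal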
# HSF1 inhib: HSF1 inhibition | activity change, negative = inhibition, % at 7.5 µM (by protocol) | hit rate 0.77% among 300,000 | NIH3T3-HGL HSE-luciferase, MG132-induced, luminescence 8 h; stronger effect = lower value;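 active means more than half of replicate wells show activity change below -50%, luminescence cut by over half; inconclusive means some wells, but at most half, below -50%; inactive means no replicate well below -50%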;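 further: luciferase reports HSF-1 transcriptional activity via heat shock element; 0% = median of DMSO wells and -100% = zero luminescence signal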
# DAX1 inh: inhibitors of human orphan nuclear receptor DAX1 (NR0B1); AID 504766; hit rate 0.99% among 340,000; HEK293 Gal4-DAX1 luciferase reporter, luminescence; inhibition, % at 6.75 µM; P51843;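 active means inhibition above the mean over all tested compounds plus 3 SD, cut at about 4.2% in these data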;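 further: 0% = DAX1-transfected cells with DMSO and 100% = empty-vector control cells with DMSO; inhibition shows as a rise in luminescence from relieved DAX1 repression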
# Active calls of the source: *; ? = inconclusive; · = no result shown.
SMILES,AHR activator,GAA850 FXN act,HSF-1 act,HSF1 inhib,DAX1 inh
O=C(NCCc1ccc(Cl)cc1)c1cc2ccccn2n1,0,1,33,21,1
O=C(Nc1ncccc1O)c1ccc2c(c1)OCO2,18,5,12,8,4
O=C(NCc1ccco1)/C(=C\C=C\c1ccccc1)NC(=O)c1ccco1,10,1,7,-2,7.4*
O=C1c2ccccc2C(Nc2ccc3c(c2)OCCO3)N1c1ccc(Cl)cn1 (stereo not given),5,0,-58,-54*,4
CN(C#N)c1nccc(-c2cccs2)n1,-10,1,9,6,0
Cc1ccc(S(=O)(=O)Nc2cc(Cl)ccc2-n2cncn2)cc1,17,1,·,·,1
CCCCNc1nc2cccnc2s1,0,2,-58,-48,6.3*
N#C/C(=C\c1ccc([N+](=O)[O-])cc1)c1ccccn1,17,2,73*,49,2
COc1ccc2c(c1)C1OCCC1C(c1ccco1)N2 (stereo not given),9,2,56*,31,0
CC(OC(=O)C1=COCCO1)C(=O)Nc1ncc(Cl)cc1Cl (stereo not given),·,-1,·,·,0
O=C(Nc1ccc(F)cc1)C(c1ccccc1)N1CCN(C(=O)c2ccco2)CC1 (stereo not given),0,0,1,4,4.7*
Cc1cccc(CN2CCNC2=O)c1,1,0,-77,-71*,1
c1ccc(N2CCN(c3cnc4ccccc4n3)CC2)cc1,-7,3,75*,34,1
Cc1cc(NCc2ccccc2)n2ncc(-c3ccccc3)c2n1,23,0,80*,40,2
CCOC(=O)C(C)Sc1ccc2nnc(CCNS(=O)(=O)c3ccccc3)n2n1 (stereo not given),-1,0,-8,0,5.8*
O=C(O)Cc1nn(Cc2ccc(Cl)cc2)c(=O)c2ccccc12,5,1,-7,0,9.0*
COc1cccc(NC(=O)Cn2nnc(C(=O)Nc3ccccc3)c2N)c1,35,-2,-11,0,-1
O=C(Nc1ccc(Br)cc1)c1csc(-c2ccncc2)n1,53*,2,14,11,-1
CCNC(=O)c1ccccc1-c1nc(-c2ccccc2OC)no1,34,1,-9,1,0
COc1cc(OC)cc(C(=O)N[C@H](C(=O)OCC(=O)Nc2ccc3c(c2)OCO3)C(C)C)c1,4,-2,·,·,0
CCN1CCN(C(=O)C2CCN(C(=O)c3cc4sccc4n3CC)CC2)CC1,-1,1,-76,-70*,1
COc1ccc(C(=O)c2c3ccc(C(F)(F)F)cc3[n+]([O-])n2CCCC(N)=O)cc1,19,-1,-48,-36,2
O=C(Nc1nc2ccccc2s1)c1cc2c(s1)-c1ccccc1OC2,12,2,32,16,3
O=c1[nH]c(Nc2ccccc2Cl)cc2ccccc12,21,1,61*,31,1
CC1CCN(c2ccc(NC(=O)c3ccc(Br)o3)cc2)CC1,4,3,53*,25,1
SMILES,AHR activator,GAA850 FXN act,HSF-1 act,HSF1 inhib,DAX1 inh
Cc1ccsc1C1Nc2ccc3ncccc3c2C2=C1C(=O)CC(C)(C)C2 (stereo not given),2,0,11,5,-2
CCOC(=O)CSc1ccc(-c2nc3ccccc3[nH]2)cn1,14,1,15,4,2
COc1cc(/C=C/C(=O)N2C(=O)c3cccc(N)c3C2=O)cc(OC)c1OC,5,5,130*,96,-1
C=C(CN(C)C)C(=O)c1ccc(OC2OC(COC(C)=O)C(OC(C)=O)C(OC(C)=O)C2OC(C)=O)cc1 (stereo not given),·,7,·,·,0
Cc1cc2nn(-c3ccccc3)nc2cc1NC(=O)c1cccs1,68*,2,17,24,1
COc1ccccc1C(=O)NC(CCSC)C(=O)NNC(=O)c1ccccc1O (stereo not given),28,1,·,·,0
CCOc1ccc(-c2csc(NC(=O)CSC3=NC(=O)CN3C(C)=O)n2)c2ccccc12,11,1,34,3,1
Cc1ccc(C(c2sc3ncnn3c2O)N2CC(C)CC(C)C2)cc1 (stereo not given),1,0,-67,-58*,0
COc1ccccc1/C=C/CN1CCC(n2nccc2NC(=O)C2CC2)CC1,-2,1,7,-3,-1
CC(=O)Oc1ccc(/C=C2/Oc3ccccc3C2=O)cc1,-7,2,11,5,5.3*
O=c1[nH][nH]c2cc(=O)n(-c3ccc(Cl)cc3)nc12,-1,0,-8,-14,1
CCOC(=O)NC(=O)c1cn(Nc2ccccc2C(F)(F)F)c(=O)[nH]c1=O,-1,-1,-1,-3,0
COc1ccc(CC(=O)OCC(=O)Nc2ccc(Br)cc2)cc1,1,1,3,14,0
Cc1ccc(C(NC(=O)/C=C\c2ccc3c(c2)OCO3)C(=O)Nc2ccc3c(c2)OCO3)cc1 (stereo not given),2,-1,99*,39,-2
CN=c1scc(-c2ccccc2F)n1/N=C/c1ccc(O)c(O)c1O,·,-1,-69,-65*,-2
CCn1c2ccccc2c2cc(NC(=O)c3ccc(Br)o3)ccc21,63*,-2,-6,8,0
COc1cc2c(OC(C)=O)c3c(c(-c4ccc5c(c4)OCO5)c2cc1OC)C(=O)OC3,-1,1,-12,-12,1
Cc1cccc2c(N=Nc3ccccc3)c(O)[nH]c12,76*,3,61*,26,5.4*
NC(=O)c1ccc(NC(=O)CN2CCN(Cc3ccccc3)CC2)cc1,-1,0,-9,-10,0
O=C(/C=C/c1cn(-c2ccccc2)nc1-c1cccnc1)N1CCCC1,·,-9,4,4,-4
COc1ccc(C(C)=O)cc1CN1C(=O)NC(CC(C)C)C1=O (stereo not given),2,0,2,-2,4.4*
CC(Cc1nnc(SCC(=O)O)n1N)c1ccccc1 (stereo not given),1,1,-3,2,0
Cc1oc(/C=N/NC(=O)CC2(C)OCCO2)cc1Br,15,1,-62,-53*,2
Cc1ccc(NCC(=O)Nc2ccc(Br)cc2)cc1F,10,2,48,35,0
Cn1c(=O)c(C(=O)NNC(=O)c2ccccc2F)c(O)c2ccccc21,66*,2,6,-1,0
SMILES,AHR activator,GAA850 FXN act,HSF-1 act,HSF1 inhib,DAX1 inh
CCS(=O)(=O)N1Cc2ccccc2CC1C(=O)NCCc1c[nH]c2ccccc12 (stereo not given),16,0,14,4,-1
C[n+]1ccccc1/C=C/c1cc(Br)ccc1O,60*,2,44,8,0
COc1ccccc1N1CCN(S(=O)(=O)c2cc(C(F)(F)F)cc(C(F)(F)F)c2)CC1,-2,1,13,1,7.7*
Cc1cc(C)c(C)c(OCC(=O)N2CCN(c3ccccn3)CC2)c1,27,4,-5,0,1
OC(c1cc(F)cc(Cl)c1)c1ncc(-c2cccc(C(F)(F)F)c2)[nH]1 (stereo not given),·,0,·,·,·
Cc1ccc(C2=NN3C(C2)c2ccccc2OC32C(=O)Nc3ccccc32)cc1 (stereo not given),47*,1,26,17,2
Cc1ccc(-c2ocnc2C(=O)Nc2nc(C)cs2)cc1,68*,4,-3,2,5.4*
